# Measured values: ChEMBL document CHEMBL3988442, “University of Dundee, Small-Polar-MMV Screening Library” (2021)
# Screen size: about 48,000 compounds; about 13,000 (27%) showed an effect of 50% or more. The list shows a part of the results.
# Tested on: Wolbachia pipientis
# Assay: Anti-Wolbachia Cell-Based Screen
# Format: functional
# Parameters: scale not given: in the data most compounds retested in dose-response had high values
# Settings: 5 µM
row,SMILES,Percent Effect [%]
1,O=C(c1nnn(-c2ccccc2F)c1-c1ccccn1)N1CCSCC1,6.252
2,Cc1cc(C(C)(O)CNC(=O)OC(C)(C)C)c(C)o1 (configuration not stated),0.294
3,Cc1ncncc1C(=O)Nc1cnn(CC(=O)NC2CCCC2)c1,0.1635
4,CCCc1cc(C(=O)N(C)Cc2cccc3ncccc23)n(C)n1,20.91
5,Cc1nn(C)c(N2CCOCC2)c1CNCC1CCCN1C (configuration not stated),-4.188
6,O=C(NCCCN1CCOCC1)C1CCCN(Cc2ccco2)C1 (configuration not stated),1.976
7,COCCn1c(C(=O)NCC(C)C(=O)O)cc2ccccc21 (configuration not stated),18.09
8,Cc1cn(-c2ccccc2)nc1NS(=O)(=O)c1cc(C(=O)O)cs1,3.492
9,Cc1ccc(Cl)c(CN2CCC3(CC2)C(C(=O)O)CC(=O)N3C)c1F (configuration not stated),1.712
10,CC(C)N(Cc1cnn(C)c1)CC1CCCN(S(C)(=O)=O)C1 (configuration not stated),7.104
11,COc1cccc2c1ccn2CCNC(=O)C(C)C,18.92
12,CCOc1ncccc1Cn1cc(-c2ccc(CO)o2)nn1,-3.735
13,CN1CCC(CNC(=O)Cc2ccc(N(C)C)cc2)CC1,-0.2873
14,CN1CCC(C(=O)NCc2nncn2-c2ccccc2)CC1=O (configuration not stated),-4.452
15,O=S(=O)(CC1CC1)c1ncc(CN2CCOCC2)n1CC1CCCO1 (configuration not stated),1.621
16,CC(=O)N(Cc1ncc(C)o1)C1CCN(Cc2noc(C)n2)C1 (configuration not stated),3.628
17,Cc1cnc(N2CCC3(CC2)C(c2ccccc2)CC(=O)N3C)nc1 (configuration not stated),8.622
18,COc1ccc(N2CCC(NC(=O)c3sccc3C)CC2)cc1,79.74
19,Cc1cc(C)n(C2CCN(S(C)(=O)=O)CC2)n1,88.3
20,Cc1cnn(CCC(=O)N2CCCC(c3nc(C)no3)C2)c1 (configuration not stated),6.871
21,CCNC(=O)N(C)C(c1cccnc1)C(C)C (configuration not stated),-2.757
22,COCCN1C(=O)C[C@@H]2[C@H]1CCN2C(=O)COc1ccccc1,-17.47

row,SMILES,Percent Effect [%]
1,Cn1nnnc1SCCNC(=O)C1CCN(C(=O)C2CC2)CC1,0.3316
2,Cc1ncc(CN(C)CC(O)c2ccc(Br)cc2)s1 (configuration not stated),5.745
3,COc1ccccc1OC1(C(=O)O)CCN(c2cc(C)nc(C)c2)CC1,-31.32
4,Cc1nc(C)c2c(n1)CCN(C(=O)CN(C)C)CC2,-4.048
5,COc1cc(C2(C(=O)N3CCN(CC(C)(C)O)CC3)CC2)ccc1C,-9.844
6,CC1CCCCN1c1nc2c(c(=O)[nH]1)CCN(Cc1ccccc1O)C2 (configuration not stated),110.1
7,Cc1ccc(N2CCC3(CC2)COCCN(c2nccs2)C3)nn1.O=C(O)C(F)(F)F.O=C(O)C(F)(F)F,108.8
8,CN(C)Cc1nc2c(o1)CN(C(=O)c1ccncc1F)C2,-6.758
9,O=C(NCCN1CCCCCC1=O)c1n[nH]c(=O)c2ccccc12,-2.472
10,COCCN(Cc1ccncc1)C(=O)C1COc2c(cccc2OC)C1 (configuration not stated),4.804
11,O=C(N[C@@H]1CN(c2ncccn2)C[C@@H]2CCCO[C@@H]21)c1cccnc1.O=C(O)C(F)(F)F.O=C(O)C(F)(F)F,-5.975
12,CCC1CCCCN1C(=O)Cn1nc(-c2ccc(C)o2)cc(N)c1=O (configuration not stated),125.9
13,COc1cc(C2(C(=O)NC3CCC4(CC3)OCCO4)CC2)ccc1C,0.5256
14,COCC(=O)N1CCc2ccccc2C12CCNCC2.Cl,112.7
15,Cn1c(CCCNc2nccnc2C#N)nc2ccccc21,-4.565
16,Cc1cnccc1N1CCN(C[C@]2(O)CCCN3CCCC[C@@H]32)CC1,-12.63
17,CCc1nc(CN2CCCN(c3nccs3)CC2)no1,1.816
18,O=C(NCc1nncn1-c1ccccc1)C1CC(=O)N(CC2CC2)C1 (configuration not stated),-5.786
19,CC(C)(C)N1CCCN(C(=O)c2csc(S(N)(=O)=O)c2)CC1,4.518
20,O=c1[nH]c2cc(S(=O)(=O)N3CCC(c4ccsc4)CC3)ccc2o1,12.73
21,Cn1cnnc1CNC(=O)Nc1cc(C(F)(F)F)c[nH]c1=O,-11.16
22,O=C(CCNc1ccc(Br)cn1)NCc1ccncc1,2.511

row,SMILES,Percent Effect [%]
1,CC(C)(C)c1cc(C[C@H]2CNCC[C@H]2CC(=O)Nc2ccccc2)no1,-4.037
2,CCCN1CCN(C(=O)c2ccc3nc(C)oc3c2)[C@H]2CS(=O)(=O)C[C@H]21,-5.857
3,Cc1cnn(C2CCCN(C(=O)c3cc(-c4ccco4)[nH]n3)C2)c1 (configuration not stated),10.35
4,CC(NC(C)(C)CN)c1ccccc1 (configuration not stated),-0.2011
5,CCOCCNC(=O)c1cccnc1N1CCCC1c1ccccn1 (configuration not stated),122.4
6,COc1ccc(NC(=O)N2CCCCCC2c2ccncc2)cn1 (configuration not stated),-7.407
7,Cc1nnc(N2CCC(NS(C)(=O)=O)CC2)c(C#N)c1C,4.066
8,Cc1cncc(C2CCCN2CC(N)=O)n1 (configuration not stated),143.4
9,Cc1nc(C2CCN(C(=O)c3ccnn3C)CC2)c2sccn12,90.51
10,CCOC(=O)N1CC2(CCNCC2)c2cc(Cl)ccc21.Cl,107.5
11,Cc1cccc(CN2CCc3[nH]nc(C(=O)N(C)C)c3C2)n1.O=C(O)C(F)(F)F,-6.855
12,O=C(O)C(F)(F)F.O=C(O)C(F)(F)F.O=C(O)C(F)(F)F.c1cnc(N2CCN(C3CCC[C@@H]4CN(CC5CC5)C[C@H]34)CC2)nc1 (some centres not stated),-9.573
13,CCOC1CCN(CC(=O)Nc2oc(C)c3c(C)n[nH]c(=O)c23)CC1,-5.173
14,COCCN(C)C[C@@H]1CCC[C@@H]2CN(c3cc(OC)ncn3)C[C@@H]21.O=C(O)C(F)(F)F,-6.847
15,CCOC(CC)C(=O)NCc1cccc(N2CCCCC2=O)c1 (configuration not stated),-0.7778
16,O=C(CCn1ccc2ccc(Br)cc21)/N=c1\[nH]nc(C2CCCO2)s1 (configuration not stated),100.3
17,O=C1N[C@H]2OCCC[C@H]2[C@H](c2ccc(C(=O)O)cc2)N1,126.1
18,CC(C)(C)CN(CCC#N)C(=O)Cc1ccc(-n2cnnn2)cc1,-11.58
19,O=C(NCCN1CCOCC1)c1ccc(-c2ccc(F)cc2)nc1O,-1.382
20,CCc1ncc2c(n1)CN(Cc1nc(-c3ccsc3)no1)CC2,-2.841
21,CS(=O)(=O)N[C@@H]1CN(C(=O)c2cc3ccccc3s2)C[C@H]1O,153.3
22,Cc1ccc(N2CC3(CCN(C(=O)c4ccoc4)C3)C2)nn1,11.71

row,SMILES,Percent Effect [%]
1,O=C(NCc1cccc(F)c1)N1CCc2ncnc(NC3CC3)c2CC1,117.5
2,CCCN(Cc1cnn(C)c1)S(=O)(=O)c1cccc(F)c1C#N,103.9
3,O=C(C1CCOC1)N1CCC2(CC1)COCCN(Cc1ccncc1)C2.O=C(O)C(F)(F)F.O=C(O)C(F)(F)F (configuration not stated),-2.392
4,Cc1nc(CN2C(=O)COC3(CCN(Cc4nccs4)CC3)C2C)cs1.O=C(O)C(F)(F)F (configuration not stated),-7.401
5,CC(C)NS(=O)(=O)c1cc(C(=O)O)cc(-c2ccccc2CN(C)C)c1,9.283
6,COc1cccc(OCC(=O)Nc2cc(C)cnc2OC)c1,-3.039
7,Cc1cnn(CC2CCCN2Cc2nnsc2Cl)c1 (configuration not stated),-1.868
8,CN1CCC(c2nnc3ccc(C(=O)N4CCCCC4)cn23)C1.O=C(O)C(F)(F)F (configuration not stated),-6.443
9,COC(=O)CNC(=O)C(C(C)C)n1cnc2cc(F)c(F)cc21 (configuration not stated),-6.926
10,CC(NCc1ccc(C(N)=O)cc1)c1ccc(Cl)c(Cl)c1.Cl (configuration not stated),-6.625
11,Cc1ccc(NC2CCN(C(=O)CCCc3ccccn3)CC2)cc1,28.87
12,O=S(=O)(NCC1CCN(c2cnccn2)CC1)c1cccs1,107.7
13,O=C(NCC1CCN(CCc2ccccc2)C1)c1cc(Cl)c[nH]1 (configuration not stated),98.65
14,Cc1ccc(CN2CCn3c(CN(C)C(C)C)cnc3C2)s1.O=C(O)C(F)(F)F.O=C(O)C(F)(F)F,102.4
15,CN(C)CC1CSCCCN1S(=O)(=O)Cc1cccc(F)c1 (configuration not stated),24.8
16,Cc1noc(C)c1CN1CCc2ncnc(-c3ccncc3)c2CC1.O=C(O)C(F)(F)F.O=C(O)C(F)(F)F,90.01
17,COC(=O)c1cc(NCC(=O)NC(N)=O)cc(C(F)(F)F)c1,4.503
18,CC(=O)N1CCc2[nH]cnc2C12CCN(C(=O)CCn1cccn1)CC2,-18.33
19,O=C(c1cnc(-c2ncccn2)s1)N1CCCC(n2cccn2)C1 (configuration not stated),84.63
20,Cc1ccccc1-n1cnc(Cl)c1C(=O)O,65.1
21,O=C(c1cccc(S(=O)(=O)NCCCn2cccn2)c1)N1CCOCC1,-8.398
22,O=C(Nc1ccccc1OCc1ccccn1)NC1CCOCC1,8.72

row,SMILES,Percent Effect [%]
1,O=C(O)c1cccc(C2CCCN(S(=O)(=O)C3CC3)C2)c1 (configuration not stated),5.769
2,Cc1nn(C)c(C)c1CN(C(=O)c1cc(Cl)c[nH]c1=O)C(C)C,-11.33
3,Cc1ccsc1C(=O)N1CC(C(=O)N2CCOCC2)C2(CCOCC2)C1 (configuration not stated),-2.409
4,CCCc1nc(NC2(COC)CCCC2)c2cnn(C)c2n1,85.47
5,CN(CCOc1cccc(S(C)(=O)=O)c1)c1ccccc1,88.15
6,CCOCCCn1c(NC(=O)c2cnc(C)cn2)nc2ccccc21,19.12
7,O=C(CCn1cccc1)N1CCc2[nH]nc(COc3ccccc3)c2C1,87.66
8,CSCCC(CO)NC(=O)c1ccc2[nH]/c(=N\S(C)(=O)=O)sc2c1 (configuration not stated),102
9,COc1cccc(CC(=O)N2CCc3ncnc(C)c3CC2)c1,-6.07
10,CC(=O)c1cc(CN2C[C@@H](C(=O)O)[C@H](c3cccnc3)C2)cs1,-13.15
11,CC(C)(C)c1ncc(C(=O)NCCNc2ncccn2)s1,108.5
12,COc1cccc(N2CCN(C(=O)C(OC)c3ccccc3)CC2=O)c1 (configuration not stated),13.04
13,Cc1ccc(N2CC[C@H]3CO[C@H](CN(C)Cc4ccco4)[C@H]3C2)nn1.O=C(O)C(F)(F)F.O=C(O)C(F)(F)F,95.46
14,O=C(O)C(F)(F)F.O=S(=O)(C1CC1)N1CCn2cc(CNc3ccccn3)nc2C1,-1.604
15,Cc1cc(CNC(=O)NCc2ccccc2N2CCOCC2)no1,-16.89
16,CCS(=O)(=O)c1ccccc1N1CCC(NC(C)=O)CC1,-10.39
17,CCC(N)C(=O)N1CCC(OCc2ccc(Cl)c(Cl)c2)CC1.Cl (configuration not stated),104.6
18,COCCN1CCN(c2ncnc3nc(C)cc(C)c23)CC1,-19.86
19,Cc1nccn1CCC(=O)N1CCCN(c2ccccc2)CC1,21.45
